These results are taken from PubChem BioAssay (EPA / NIEHS).

Test [1] is described as follows: CEETOX_H295R_11DCORT_noMTC: CeeTox H295R High-throughput Steroidogenesis Assay for 11-Deoxycortisol (11DCORT), maximum tolerated concentration (MTC) filtered results only (AID 2283911; active = hit-call score of the fitted dose curve at least 0.9, where 1 is the maximum; inactive = score below 0.9). Conditions: actives raise or lower the signal. The protocol: CEETOX_H295R is a cell-based, multiplexed-readout assay that uses H295R, a human adrenal gland cell line, with measurements taken at 48 hours after chemical dosing in a 96-well plate.CEETOX_H295R_11DCORT_noMTC is one of 12 assay component(s) measured or calculated from the CEETOX_H295R assay (11 hormones and 1 viability assay). It is designed to make measurements of hormone induction, a form of inducible reporter, as detected with absorbance signals by HPLC-MS-MS technology. The concentrations for these components have not been pre-filtered for the maximum tolerated concentration (MTC) based on the MTT assay (_noMTC).Data from the assay component CEETOX_H295R_11DCORT_noMTC was analyzed into 1 assay endpoint. This assay endpoint, CEETOX_H295R_11DCORT_noMTC, was analyzed with bidirectional fitting relative to DMSO as the negative control and baseline of activity. Using a type of inducible reporter, gain or loss-of-signal activity using HPLC-MS-MS was used to understand synthesis of 11-Deoxycortisol in H295R cell line at 48hr of chemical exposure, without filtering concentrations for maximum tolerated concentration (MTC). To generalize the intended target to other relatable targets, this assay endpoint is annotated to the steroid hormone intended target family, where the subfamily is glucocorticoids.
Cell culture and media preparation procedures were conducted in accordance with OECD Test No. 456 guidelines, with minor modifications. H295R cells (ATCC CRL-2128) were expanded for 5 passages and frozen in batches in liquid nitrogen. […] For steroid quantification, media samples were shipped to OpAns, LLC (Durham, NC) on dry ice, and samples were thawed to room temperature prior to liquid-liquid extraction. […] Steroid hormones were separated by HPLC, eluted using a reverse phase C18 gradient with electrospray positive ionization, followed by quantification by tandem mass spectrometry (MS/MS). Data were acquired on a MassHunter Workstation Acquisition version B03.01 (Agilent Technologies, Inc.) and processed using MassHunter Quantitative Analysis for QQQ. Accuracy was determined for each hormone analyte from 3 standards to determine upper and lower limits of quantification (ULOQ and LLOQ, respectively) using a 7-point standard curve. Precision and accuracy of the extraction and quantification methods were calculated as the percent relative standard deviation (%RSD) of the spiked standards and percent spiked standard recovered, respectively. The goal was to achieve 100% accuracy (i.e., recover all spiked-in standard at quantification with minimal loss during run time) and good precision (i.e., have %RSD <15% to ensure reproducibility). Test medium was removed following chemical exposure, and cell viability was evaluated in the same wells by MTT. […]

For test [2], the system named is zebrafish Peroxisome Proliferator-activated Receptor gamma (PPARg), gene 557037. Briefly: ATG_zfPPARg_XSP2: Attagene TRANS-FACTORIAL Multi-Species (XSP2) HepG2 Assay for zebrafish Peroxisome Proliferator-activated Receptor gamma (PPARg) (AID 2283833).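 Note: actives increase reporter signal over DMSO so AC50 reflects activation.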 An outline of the steps: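 HepG2 cells transiently transfected with multiplexed GAL4-UAS reporter units expressing chimeric NR-Gal4 receptors, dosed 24 h. Reporter mRNA quantified by RT-PCR, fluorescent labelling, HpaI digestion and capillary electrophoresis; gain of signal fitted against DMSO.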

For test [3], the system named is turtle Thyroid Hormone Receptor, alpha (TRa), gene 101949057. The experiment in a line: ATG_trTRa_XSP2: Attagene TRANS-FACTORIAL Multi-Species (XSP1) HepG2 Assay for turtle Thyroid Hormone Receptor, alpha (TRa) (AID 2283834).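 Note: hits raise reporter mRNA over the DMSO baseline so AC50 marks activators.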 An outline of the steps:
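HepG2 cells transiently transfected with GAL4-UAS reporter units for chimeric turtle TRa-Gal4; mRNA measured 24 h after dosing by RT-PCR and capillary electrophoresis fluorescence, gain of signal fitted against DMSO.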

A short description of test [4]: ATG_M_61_XSP2: Attagene TRANS-FACTORIAL Multi-Species (XSP2) HepG2 Assay for M61 Transcription Factor (Internal Marker) (AID 2283835; active = hit-call score of the fitted dose curve at least 0.9, where 1 is the maximum; inactive = score below 0.9;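 note: active means a rise in signal above the DMSO baseline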). An outline of the steps: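 Internal background marker, read as RT-PCR/capillary-electrophoresis reporter mRNA 24 h post-dose in transiently transfected HepG2 cells. Androgen receptor stimulated with 3 nM 6-alpha-fluorotestosterone plus 1.5 nM norgestrel; gain of signal versus DMSO analysed.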

Test [5] has as its target zebrafish Thyroid Hormone Receptor beta (TRb), thrb (gene 30607) (UniProt Q9PVE4). The experiment in a line: ATG_zfTRb_XSP2: Attagene TRANS-FACTORIAL Multi-Species (XSP1) HepG2 Assay for zebrafish Thyroid Hormone Receptor beta (TRb) (AID 2283836).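 For AC50: potency for induction of reporter signal above DMSO so agonist direction.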 An outline of the steps: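 Multiplexed trans-activation in HepG2 cells, 24 h treatment, with reporter mRNA read by RT-PCR and capillary electrophoresis. Gain-of-signal against DMSO.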

Test [6] addresses human Thyroid hormone Receptor alpha (TRa), THRA (gene 7067) (UniProt P10827). Briefly: ATG_hTRa_XSP2: Attagene TRANS-FACTORIAL Multi-Species (XSP2) HepG2 Assay for human Thyroid hormone Receptor alpha (TRa) (AID 2283838). An outline of the steps:
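Gain-of-signal in reporter mRNA, relative to DMSO, after 24 h dosing of transfected HepG2; quantitation by RT-PCR fragment analysis on capillary electrophoresis.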

The target of test [7] is frog Thyroid hormone Receptor alpha (TRa), thra-a (gene 397942) (UniProt P15204). Briefly: ATG_frTRa_XSP2: Attagene TRANS-FACTORIAL Multi-Species (XSP2) HepG2 Assay for frog Thyroid hormone Receptor alpha (TRa) (AID 2283839). The method, then:
ATG_XSP2_multi-species_TRANS is a cell-based, multiplexed assay created by modifying the existing Attagene TRANS-FACTORIAL system to include a panel of nuclear receptors from some or all the following species: human (Homo sapiens), mouse (Mus musculus), frog (Xenopus laevis), zebrafish (Danio rerio), chicken (Gallus gallus), and turtle (Chrysemys picta). The ECOTOX-FACTORIAL format uses HepG2, a human liver cell line, with measurements taken at 24 hours after chemical dosing in a 24-well plate. Xsp2 included 3 nM 6-alpha-fluorotestosterone and 1.5 nM norgestrel to stimulate the androgen receptor.ATG_frTRa_XSP2 is one of 29 assay components measured or calculated from the ATG_XSP2_multi-species_TRANS assay. It is designed to make measurements of mRNA induction, a form of inducible reporter, as detected with fluorescence intensity signals by Reverse transcription polymerase chain reaction (RT-PCR) and Capillary electrophoresis technology.The assay endpoint ATG_frTRa_XSP2 was analyzed in the positive analysis fitting direction relative to DMSO as the negative control and baseline of activity. […] Furthermore, this assay endpoint can be referred to as a primary readout, because this assay has produced multiple assay endpoints where this one serves a reporter gene function. […]

Test [8] addresses human Thyroid hormone Receptor beta (TRb), THRB (gene 7068) (UniProt P10828). The experiment in a line: ATG_hTRb_XSP2: Attagene TRANS-FACTORIAL Multi-Species (XSP2) HepG2 Assay for human Thyroid hormone Receptor beta (TRb) (AID 2283840).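 Note: actives raise reporter mRNA so potency reflects agonist-like gain of signal.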 An outline of the steps: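 HepG2 transiently transfected with a multi-species panel including a human TRb–Gal4 chimera driving Gal4-UAS reporters; medium contained 3 nM 6-alpha-fluorotestosterone and 1.5 nM norgestrel. 24 h dosing; RT-PCR/capillary electrophoresis readout; positive-direction fit vs DMSO.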

The target in test [9] is zebrafish Thyroid Hormone Receptor alpha (TRa), thraa (gene 30670) (UniProt Q98867). The experiment in a line: ATG_zfTRa_XSP2: Attagene TRANS-FACTORIAL Multi-Species (XSP1) HepG2 Assay for zebrafish Thyroid Hormone Receptor alpha (TRa) (AID 2283832).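 Note: actives raise zebrafish TRa-Gal4 reporter transcript above DMSO baseline.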 An outline of the steps:
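Multiplexed TRANS reporter format in HepG2; the medium also contained 3 nM 6-alpha-fluorotestosterone and 1.5 nM norgestrel. Reporter mRNA after 24 h read by RT-PCR and capillary electrophoresis, scored as induction over DMSO.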

The nature of test [10]: ATG_XTT_Cytotoxicity_XSP2: Cytotoxicity Assessment in the Attagene TRANS-FACTORIAL Multi-Species (XSP2) HepG2 Assay (AID 2283837). The method, then: ATG_XSP2_XTT_Cytotoxicity_multi-species is a cell-based, single-readout assay that uses HepG2, a human liver cell line, with measurements taken at 24 hours after chemical dosing in a 24-well plate.ATG_XTT_Cytotoxicity_XSP2 is an assay component measured from the ATG_XSP2_XTT_Cytotoxicity_multi-species assay. It is designed to make measurements of cell number, a form of viability reporter, as detected with fluorescence intensity signals by XTT cytotoxicity assay technology.Data from the assay component ATG_XTT_Cytotoxicity_XSP2 was analyzed into 1 assay endpoint. This assay endpoint, ATG_XTT_Cytotoxicity_XSP2, was analyzed in the positive analysis fitting direction relative to DMSO as the negative control and baseline of activity. Using a type of viability reporter, loss-of-signal activity can be used to understand changes in the viability. Furthermore, this assay endpoint can be referred to as a primary readout, because the performed assay has only produced 1 assay endpoint. […]
Human liver HepG2 cells are transiently transfected with multiple reporter transcription units (MRTUs) in 6-well plates using FuGene 6 reagent (Roche; 3 ml FuGene/1 mg DNA). […] A major difference between the CIS and TRANS system is that in CIS activities of endogenous TFs are measured, whereas the TRANS assay evaluates changes in activities of exogenous, chimeric NR-Gal4 proteins. […]

Inconclusive results are not listed. Activity calls are given as the source filed them. Rule for the calls, unless noted: active = hit-call score of the fitted dose curve at least 0.9, where 1 is the maximum; inconclusive = response in the unintended direction; inactive = score below 0.9.

zebrafish Thyroid Hormone Receptor alpha (TRa), thraa (gene 30670), sequence (Q98867 whole entry, looked up, the tested form may be a part): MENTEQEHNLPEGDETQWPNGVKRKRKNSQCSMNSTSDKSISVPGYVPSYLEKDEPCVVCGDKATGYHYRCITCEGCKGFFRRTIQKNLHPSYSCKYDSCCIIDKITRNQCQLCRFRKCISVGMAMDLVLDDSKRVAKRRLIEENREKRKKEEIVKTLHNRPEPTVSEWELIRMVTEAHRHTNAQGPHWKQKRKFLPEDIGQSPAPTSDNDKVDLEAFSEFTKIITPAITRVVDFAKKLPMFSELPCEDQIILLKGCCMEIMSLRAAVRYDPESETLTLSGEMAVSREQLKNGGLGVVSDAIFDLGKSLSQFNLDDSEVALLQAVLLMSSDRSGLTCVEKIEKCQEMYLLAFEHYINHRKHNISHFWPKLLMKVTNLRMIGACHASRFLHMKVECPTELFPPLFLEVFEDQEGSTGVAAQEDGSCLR
zebrafish Thyroid Hormone Receptor beta (TRb), thrb (gene 30607), sequence (Q9PVE4 whole entry, looked up): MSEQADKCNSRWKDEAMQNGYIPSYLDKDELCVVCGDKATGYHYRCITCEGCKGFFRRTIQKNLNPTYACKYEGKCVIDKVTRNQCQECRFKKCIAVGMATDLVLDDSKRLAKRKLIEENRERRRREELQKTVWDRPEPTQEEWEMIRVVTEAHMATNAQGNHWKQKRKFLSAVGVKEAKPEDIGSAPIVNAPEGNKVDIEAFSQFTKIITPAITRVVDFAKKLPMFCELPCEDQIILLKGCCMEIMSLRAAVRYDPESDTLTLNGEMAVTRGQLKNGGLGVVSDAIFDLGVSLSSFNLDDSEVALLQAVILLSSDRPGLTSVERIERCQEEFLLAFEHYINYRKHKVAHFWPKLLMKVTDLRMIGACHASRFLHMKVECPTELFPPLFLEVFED
frog Thyroid hormone Receptor alpha (TRa), thra-a (gene 397942), sequence (P15204 whole entry, looked up): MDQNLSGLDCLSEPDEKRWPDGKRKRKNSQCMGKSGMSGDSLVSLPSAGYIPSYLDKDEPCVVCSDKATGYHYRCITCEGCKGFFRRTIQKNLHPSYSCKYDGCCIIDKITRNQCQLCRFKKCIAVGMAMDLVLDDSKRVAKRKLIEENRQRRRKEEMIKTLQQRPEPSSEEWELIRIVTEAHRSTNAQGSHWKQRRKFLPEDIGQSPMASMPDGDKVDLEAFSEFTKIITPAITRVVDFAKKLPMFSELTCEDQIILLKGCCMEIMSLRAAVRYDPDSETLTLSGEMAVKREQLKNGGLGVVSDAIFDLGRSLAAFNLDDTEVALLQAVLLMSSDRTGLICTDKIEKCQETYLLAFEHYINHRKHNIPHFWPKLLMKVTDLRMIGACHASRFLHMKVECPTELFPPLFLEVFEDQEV
human Thyroid hormone Receptor beta (TRb), THRB (gene 7068), sequence (P10828 whole entry, looked up, the tested form may be a part): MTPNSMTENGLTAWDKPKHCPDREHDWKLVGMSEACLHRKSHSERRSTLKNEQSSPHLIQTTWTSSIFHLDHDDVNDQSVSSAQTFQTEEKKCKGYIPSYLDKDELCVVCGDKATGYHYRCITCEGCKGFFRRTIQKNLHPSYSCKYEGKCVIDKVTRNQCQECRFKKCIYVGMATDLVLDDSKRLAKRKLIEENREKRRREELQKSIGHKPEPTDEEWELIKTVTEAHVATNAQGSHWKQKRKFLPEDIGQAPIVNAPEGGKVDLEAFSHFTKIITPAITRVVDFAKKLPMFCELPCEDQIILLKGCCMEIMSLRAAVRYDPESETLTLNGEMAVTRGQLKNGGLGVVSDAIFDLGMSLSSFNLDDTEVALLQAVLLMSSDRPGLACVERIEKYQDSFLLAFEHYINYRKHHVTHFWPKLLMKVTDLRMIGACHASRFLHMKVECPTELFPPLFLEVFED
human Thyroid hormone Receptor alpha (TRa), THRA (gene 7067), sequence (P10827 whole entry, looked up, the tested form may be a part): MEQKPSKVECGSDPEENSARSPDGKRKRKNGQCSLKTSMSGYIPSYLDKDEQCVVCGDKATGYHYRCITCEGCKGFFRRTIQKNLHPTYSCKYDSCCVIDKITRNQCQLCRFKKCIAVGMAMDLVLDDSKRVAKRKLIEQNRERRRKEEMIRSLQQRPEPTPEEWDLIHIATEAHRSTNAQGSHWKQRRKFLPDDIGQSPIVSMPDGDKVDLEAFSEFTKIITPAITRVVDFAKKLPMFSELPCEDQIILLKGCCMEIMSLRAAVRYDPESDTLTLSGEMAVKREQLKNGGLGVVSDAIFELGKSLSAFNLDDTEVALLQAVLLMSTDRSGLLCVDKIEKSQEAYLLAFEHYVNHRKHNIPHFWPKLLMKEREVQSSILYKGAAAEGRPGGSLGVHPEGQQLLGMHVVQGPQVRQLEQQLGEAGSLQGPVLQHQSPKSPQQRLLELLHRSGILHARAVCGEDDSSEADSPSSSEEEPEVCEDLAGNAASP

Turning to `O=C(Oc1ccccc1)c1cccc(C(=O)Oc2ccccc2)c1`, the molecule was called inactive in test [1].

Turning to `Nc1nc(=S)c2[nH]cnc2[nH]1`, the concentration at half-maximal activity (AC50) (commonly the midpoint of the concentration-response curve, whichever way the signal moves) in [1] was 44.7 µM (active).

As for `Cc1c(C)c2c(c(C)c1O)CCC(C)(COc1ccc(CC3SC(=O)NC3=O)cc1)O2` (stereo not given), the outcome in [2], in test [3], in [4], in test [6], in test [7] and in [8] was inactive. Further, the AC50 in test [5] is 2.66 µM (active).

On to `C=CCc1ccc(OC)c(OC)c1`, for which, in test [1], the call was inactive.

As to `CCN(CC)CCOc1ccc(C(=C(Cl)c2ccccc2)c2ccccc2)cc1`, the molecule was called inactive in [9], in [2], in test [4], in test [5] and in test [8]. Also, the AC50 in test [10] is 34 µM (active).

On to `NC(=Nc1ccccc1)Nc1ccccc1`, for which the AC50 in test [1] is 82.8 µM (active).

On to `CC(=O)[C@@]1(O)CC[C@H]2[C@@H]3CCC4=CC(=O)CC[C@]4(C)[C@H]3CC[C@@]21C`, for which the result in test [9], in test [3], in test [5] and in test [7] was inactive.

Regarding `CC(=O)O[C@]1(C(C)=O)CC[C@H]2[C@@H]3C=C(Cl)C4=CC(=O)[C@@H]5C[C@@H]5[C@]4(C)[C@H]3CC[C@@]21C`, the outcome in test [9], in test [2], in test [4] and in test [5] was inactive.
